Source: ChEMBL document CHEMBL4513216, “Probing the Open Global Health Chemical Diversity Library for Multistage-Active Starting Points for Next-Generation Antimalarials” (ACS Infect Dis, 2020)
Hit rate of the full screen: of about 68,000 compounds, about 2,700 (4%) showed an effect of 50% or more. What follows is part of a selection rich in strong results, with near analogues and random picks from the rest.

The compounds below were run on Plasmodium berghei (assay: Screen against P. berghei liver stage (PbLuc), transformed with Luciferase, at 2uM). Settings: tested at 2 uM.
Format: functional, HepG2
Work on `O=C(Nc1ccccc1)C1CN(Cc2nccs2)CC12CCOCC2` (stereo not given) yielded an INHIBITION of 11.9%. `Cc1cc(N(C)C)nc(N2CC(n3cccn3)C2)n1` showed an INHIBITION of 35.46%. With `O=C(c1ccccn1)N1Cc2nccn2CC(COc2cccnc2)C1` (stereo not given) the INHIBITION was -28.34%. For `c1cnc(N2CCO[C@H]3CN(CC4CCC4)C[C@H]32)cn1`, the INHIBITION was 15.88%. `Cc1nc(N(C)C)nc(N(C)Cc2cnccn2)c1C` gave an INHIBITION of 20.29%. `NC(=O)CN1C(=O)CO[C@H]2CN(Cc3ccc(F)c(F)c3)C[C@H]21` gave an INHIBITION of 27.65%. In the case of `CC[C@@H]1N(Cc2ccsc2)CCC[C@]12CCC(=O)N2C`, the INHIBITION is reported as 62.46%. `COCc1cccc(CNC(=O)c2c(C)noc2C(C)C)c1` was tested, and the INHIBITION was 49.9%. With `CNc1cc(C)nc(C2COCCN2Cc2csc(C)n2)n1` (stereo not given) the INHIBITION was 52.03%. Compound `Cc1cc(C)nc(N2CCCC(c3cccc(-n4ccnc4)n3)C2)n1` (stereo not given) has an INHIBITION of -2.89%. `CCN(Cc1nc2c(cnn2C)c(=O)[nH]1)Cc1ccco1` showed an INHIBITION of 53.98%. `Cc1noc(C(C)Nc2ccc3oc(C)nc3c2)n1` (stereo not given) was tested, and the INHIBITION was 10.04%. With `COc1cccc(S(=O)(=O)NC(=O)COC2CCCC2)c1` the INHIBITION was 65.77%. `CCCc1nnc2sc(CC3CN(Cc4ccccc4)CCO3)nn12` (stereo not given) showed an INHIBITION of 51.43%. With `O=C(CCNC(=O)c1ccc(Cl)cc1)NCc1nc(C2CC2)no1` the INHIBITION was 60.34%. Compound `CC(C)N1CCO[C@H]2CN(C(=O)c3ccncc3)C[C@H]21` has an INHIBITION of 19.96%. For `CC(C)COC(C)C(=O)N1CCCC1` (stereo not given), the INHIBITION was 52.6%. `Cc1csc2c(=O)n(CCN3CCNCC3)cnc12` was tested, and the INHIBITION was 23.68%. In the case of `c1ccc(O[C@H]2CO[C@@]3(CCN(Cc4ccc5c(c4)OCO5)C3)C2)nc1`, the INHIBITION is reported as 40.83%. `CN(C)C(=O)c1cnc(-c2ccc3c(c2)OCO3)s1` was tested, and the INHIBITION was -197.6%. Compound `CC(C)c1nnc2n1CCN(C(=O)c1ccc3cc[nH]c3c1)C2` has an INHIBITION of 45.92%. `O=C(C1CCCCO1)N1CCc2ncnc(NCCO)c2CC1` (stereo not given) was tested, and the INHIBITION was 57.89%. `CCc1cc(CN2CCCCC2c2ccc(F)cc2)on1` (stereo not given) gave an INHIBITION of -19.3%. `Cc1cccc(CNc2n[nH]c(C)n2)c1` was tested, and the INHIBITION was 14.11%. Work on `Cc1cc(CN(C)C2CCCN(Cc3noc(C)n3)C2)no1` (stereo not given) yielded an INHIBITION of 80.46%. `O=C(N1CCCC1)N1C[C@H]2CCC[C@@]2(COCc2ccccn2)C1` showed an INHIBITION of 5.44%. `Cc1nc(C)c(C(=O)N2CCc3nnc(C4CCCCN4C)n3CC2)s1` (stereo not given) showed an INHIBITION of 26.44%. `Cc1c(C(C)NC2CCCC2)cnn1-c1ccc(F)cc1F` (stereo not given) was tested, and the INHIBITION was 12.43%. `COc1ccc(C(=O)C2CCCN(Cc3cccc(F)c3)C2)c(OC)c1` (stereo not given) was tested, and the INHIBITION was -14.94%. In the case of `COCCc1noc(CN2C(=O)OC[C@@H]2C(C)C)n1`, the INHIBITION is reported as -7.66%. `CC(CNC(=O)NCc1ccsc1)CC1(C)OCCO1` (stereo not given) was tested, and the INHIBITION was -35.5%. Compound `Cc1ccc(CN2Cc3cnn(C)c3C(COCC3CC3)C2)o1` (stereo not given) has an INHIBITION of 47.63%. Work on `Cc1nn(C)c(C)c1C1CCCN1Cc1nc(C)c2ccccc2n1` (stereo not given) yielded an INHIBITION of 5.1%. `CC(C)(CO)NCc1nn(Cc2ccccc2)nc1-c1ccccc1` was tested, and the INHIBITION was -34.52%. `CO[C@H]1CCN(Cc2cnn(C)c2)[C@@H]2CN(Cc3ccncc3)C[C@H]12` was tested, and the INHIBITION was -22.28%. `O=C(NCc1ccncc1)N(Cc1ccccc1F)C1CC1` was tested, and the INHIBITION was 14.83%. For `COc1ccnc(N2CCC(=O)N(CC3CC3)C(C(C)C)C2)n1` (stereo not given), the INHIBITION was -61.87%. `CSC(C)(C)CNC(=O)NCc1cccc(-n2cncn2)c1` gave an INHIBITION of 54.29%. `CN(CCc1ccccn1)C(=O)c1cn2c(n1)CNCC2` was tested, and the INHIBITION was 25.55%. Compound `Cc1cc(CN2CCc3nn(C)c(=O)cc3C2)no1` has an INHIBITION of 22.34%. For `CC(C)c1csc(NC(=O)NC2CCCN(c3cnn(C)c3)C2)n1` (stereo not given), the INHIBITION was -20.08%. For `Cn1cc(N2CC3(COCCN(Cc4nccs4)C3)OCC2=O)cn1` (stereo not given), the INHIBITION was 6.8%. For `Cc1ccc(CNC(=O)CCNS(C)(=O)=O)cc1`, the INHIBITION was 13.36%. Compound `O=C1CO[C@H]2CN(S(=O)(=O)c3ccccc3)C[C@H]2N1c1ccccc1` has an INHIBITION of 53.27%. For `O=C(NCc1c(F)cccc1Cl)c1cc(CN2CCCC(O)C2)on1` (stereo not given), the INHIBITION was 52.51%. For `O=C(C1CCOCC1)N1CCc2ncc(CN3CCCC3)n2CC1`, the INHIBITION was -9.48%. `CN(CC1CCCC1)C(=O)c1cn(C)nc1-c1cccnc1` gave an INHIBITION of 32.67%. Compound `O=C(NCCC1=CCCCC1)c1ccc(-n2cccc2)nc1` has an INHIBITION of 46.17%. `CN1CCc2nc(N(C)C)nc(N3CCC(O)CC3)c2C1` showed an INHIBITION of 21.24%. In the case of `COCC(=O)N1CCC(c2cc(-c3ccc(OC)cc3)n[nH]2)C1` (stereo not given), the INHIBITION is reported as -0.64%. `CS(=O)(=O)CCC(=O)Nc1cc(F)ccc1OCC1CCCO1` (stereo not given) showed an INHIBITION of 6.31%. Work on `COC(=O)CCC(=O)NC1CCCc2cc(OC(F)F)ccc21` (stereo not given) yielded an INHIBITION of -41.81%. `CCN(Cc1ccoc1)C(=O)NC1CCN(C(=O)OC(C)(C)C)C1` (stereo not given) gave an INHIBITION of 7.93%. `CN(CCc1ccncc1)C(=O)c1sccc1OC(F)F` gave an INHIBITION of -120.22%. With `Cn1cc(C(=O)N[C@@H]2CN(Cc3ccoc3)[C@@H]3CCCO[C@@H]32)cn1` the INHIBITION was -6.61%. In the case of `CC(C)(C)Oc1ccc(CN)c(C(F)(F)F)c1`, the INHIBITION is reported as 50.01%. `CC(C)Nc1nc2c(c(NC3CC3)n1)CCN(Cc1nccn1C)CC2` showed an INHIBITION of 34.71%. Work on `CCc1n[nH]c(NC(=O)c2ccc(Cl)cn2)c1Br` yielded an INHIBITION of -3.87%. For `Cc1cc(N(C)CCC(O)c2ccccc2)n2nccc2n1` (stereo not given), the INHIBITION was 26.35%. For `Cc1cccc(CN2CC[C@@H]3[C@@H]2CCN3C(=O)c2ccno2)n1`, the INHIBITION was 51.94%. Work on `COc1ccc(CN2CCCC3(CCN(c4ccsc4)C3=O)C2)cc1` (stereo not given) yielded an INHIBITION of 7.21%. Compound `CCS(=O)(=O)N1CCc2ccc(NC(=O)Nc3cccc(F)c3)cc21` has an INHIBITION of 78.93%. Work on `CCSc1cc(C(=O)NCc2ccc(C(=O)NC)cc2)ccn1` yielded an INHIBITION of 19.48%. Work on `Cc1occc1C(=O)N1CCn2c(COCC3CC3)cnc2C1C` (stereo not given) yielded an INHIBITION of -5.65%. In the case of `CCN(CC)C1COc2c(cc(Br)c(C)c2Br)C1=O` (stereo not given), the INHIBITION is reported as 58.18%. `Cc1nc(C)n(CC2CCCN(Cc3nnc(-c4ccco4)o3)C2)n1` (stereo not given) was tested, and the INHIBITION was 22.51%. Work on `CN(C(=O)Cn1nc(-c2ccc(F)cc2)ccc1=O)C1CCS(=O)(=O)C1` (stereo not given) yielded an INHIBITION of 11.87%. Work on `COc1nn(C)c2c1CCCN(C(=O)c1ccc(C)c(F)c1)C2` yielded an INHIBITION of -128.25%. `CCOCC(O)CN1CCN(C(=O)c2ccc(OC)cc2)CC1` (stereo not given) was tested, and the INHIBITION was 2.8%. Work on `Cc1cc(NS(=O)(=O)c2ccc(Cl)s2)ccc1-n1cccc1C(=O)O` yielded an INHIBITION of 31.15%.
